From PubChem BioAssay AID686979 (National Center for Advancing Translational Sciences (NCATS), 2013)
Values joined by “and” are separate entries in the source; they are usually repeats but may differ in a detail not shown here. Identical values can stand only once. Out of some 420,000 compounds screened, about 50,000 (12%) were called active. Where a call stands in place of a potency, no number is given. Another 26% or so got no clear call; they are omitted. This is one part of a sample in which actives are shown more often than they occur. A number with no mark means an inactive call. The call rests on the fitted dose curve; in most records, active means well fitted inhibition curve with a large enough effect; inconclusive means small, poorly fitted or top-dose-only effect; inactive means flat fitted curve, though single readings scatter.

Assay: qHTS for Inhibitors of human tyrosyl-DNA phosphodiesterase 1 (TDP1): qHTS in cells in presence of CPT; further: nearly all actives have a fitted effect of over 55% in size
Conditions: chicken DT40 Tdp1-/-;hTDP1 cells + 20 nM CPT, ATP luminescence, 48 h; series mostly up to 46.2 µM
Description: Human tyrosyl-DNA phosphodiesterase 1 (TDP1) is a novel repair gene, and we propose to use it as a new target for anticancer drug development. TDP1 is not an essential protein, but under treatment with topoisomerase I poison (camptothecin: CPT), TDP1 works as a critical factor for cell survival. To directly identify novel TDP1 inhibitors active in a cellular environment, we have knocked-out the Tdp1 gene in chicken DT40 cells (Tdp1-/-) and generated a complemented counterpart cells that contains a stable transfection of the human TDP1 gene (Tdp1-/-;hTDP1 cells). For the primary screen, Tdp1-/-;hTDP1 cells will be exposed to small molecules in the presence or absence of CPT, and their growth kinetics will be evaluated after 48 hours by measuring ATP activity. […] The hit compounds will then be evaluated in the presence or absence of CPT using Tdp1-/- cells. […] In tertiary assays, biochemical gel-based assays will be used to assess whether the hit compounds specifically target TDP1. To this end, we have screened this cell line against the MLSMR in two primary screens. In one screen we add CPT and in the other we screen in the absence of CPT; this AID represents the screen where CPT was present. NIH Chemical Genomics Center [NCGC] NIH Molecular Libraries Probe Centers Network [MLPCN] MLPCN Grant: MH095538 Assay Submitter (PI): Yves Pommier, NCI
DT40-hTDP1 cells with 20 nM Camptothecin (add 20 microL of 1 mM CPT stock in 1 L of cell culture medium) were dispensed at 400 cells/5microL/well in tissue culture treated 1536-well white wall/solid bottom assay plates (Greiner Bio-One North America, NC, U.S.A.) using a Multidrop Combi 8 channel dispenser (Thermo Fisher, Waltham, MA, USA). 23 nL compounds and controls were transferred using the pin tool (Kalypsys, San Diego, CA, USA) to the assay plates. The assay plates were then incubated at 37 masculineC for a minimum 48 hr. Three microL of Cell Titer Glo solution was added to the plates and incubated at RT in dark for 30 min. Luminescence was read using ViewLux (Perkin Elmer) with 1 sec exposure slow speed, high gain and 2x binning.
Potency means the concentration at half of the fitted maximal effect.

Row | SMILES | Potency | activity change, negative = growth inhibition
1 | Cc1ccc(P(=S)(c2ccc(C)o2)N2CCOCC2)o1 | inactive | 
2 | c1ccc(CC2CCCCN2)cc1 (stereo not drawn) | inactive | 
3 | O=C1/C(=C\c2ccc3c(c2)OCO3)N2CCC1CC2 | inactive | 
4 | O=C(c1cc(-c2ccncc2)nc2ccccc12)N1CCC2(CC1)OCCO2 | inactive | 
5 | CCCC[N+]1(C)C2CC(OC(=O)C(CO)c3ccccc3)CC1C1OC12 (stereo not drawn) | inactive | 
6 | Cn1cc(C(=O)OCC(=O)N2CCCC2)c2ccccc21 | inactive | 
7 | COC(=O)C1=C(c2cccc(OCc3ccccc3)c2)C[C@@H]2CC[C@H]1N2C(=O)NNCc1ccccc1 | 20.6 µM (active) | 
8 | CCOP(=S)(OCC)SCOC(=O)NCC(=O)OC | inactive | 
9 | CCc1ccc(N(CC)C(=O)CCn2cnc3onc(-c4ccc(F)cc4)c3c2=O)cc1 | 16.4 µM (active) | 
10 | CC(Cc1ccccc1)NCCC(c1ccccc1)c1ccccc1 (stereo not drawn) | 9.2 µM (active) | 
11 | COc1cccc(OC)c1C(=O)NC(=S)N1C[C@H]2C[C@H](C1)c1cccc(=O)n1C2 | inactive | 
12 | c1ccc(N2Cc3ccccc3-n3nncc3C2)nc1 | inactive | 
13 | Cc1nc2nc(C)c(CCC(=O)N3CCC4(CC3)OCCO4)c(C)n2n1 | inactive | 
14 | CCN(CC)c1ccc([N+](=O)[O-])c2cccnc12 | inactive | 
15 | COC(=O)C(c1ccccc1)N1CCCCCC1 (stereo not drawn) | inactive | 
16 | COC([CH2][Hg])CNC(=O)c1ccccc1OCC(=O)O (stereo not drawn) | 1.06 µM (active) | 
17 | CCOc1ccc(C2SCC(=O)Nc3c2c(C)nn3C2CCOC(C)(C)C2)cc1 (stereo not drawn) | inactive | 
18 | CO[C@@H]1C[C@@H](C[C@H]2CC[C@H](C)[C@@H]([C@@H](C)C(=O)O)O2)O[C@]2(O[C@](C)([C@H]3CC[C@@](C)(C4OC([C@H]5O[C@@](O)(CO)[C@H](C)C[C@@H]5C)C[C@@H]4C)O3)C[C@H]2C)[C@@H]1C (stereo partly drawn) | 0.588 µM (active) | 
19 | Cc1ccc(Cl)cc1N1CCN(C(=O)C2CCC(CNS(=O)(=O)c3cccs3)CC2)CC1 (stereo not drawn) | 20.6 µM (active) | 
20 | C[C@@]1([C@@H](NP(=O)(c2ccccc2)c2ccccc2)c2ccccc2)C[C@H]1CCO | 9.2 µM (active) | 
21 | CC1CCC(N(C)C2CCN(C)CC2)CC1 (stereo not drawn) | inactive | 
22 | N[C@@H](Cc1c[nH]c2ccccc12)c1nnc(SCc2c(F)cccc2Cl)o1 | inactive | 
23 | N[C@H](Cc1o[nH]c(=O)c1Cl)C(=O)O | inactive | 
24 | CCOC(=O)c1cccc(C2=C(CNC(=O)c3ccncc3)[C@H]3CC[C@@H](C2)N3Cc2ccccc2)c1 | inactive | 
25 | OC1/C(=C/c2ccc(C(F)(F)F)cc2)N2CCC1CC2 (stereo not drawn) | inactive | 

Row | SMILES | Potency | activity change, negative = growth inhibition
26 | CCC(=O)CC(c1ccc([N+](=O)[O-])cc1)c1c(O)c2ccccc2oc1=O (stereo not drawn) | inactive | 
27 | CC1C2Cn3c(nc4ccccc43)C1N(C)O2 (stereo not drawn) | inactive | 
28 | O=C1NC(=O)N(Cc2ccco2)C(=O)/C1=C\c1ccc(-c2ccc(F)cc2)o1 | 20.6 µM (active) | 
29 | COc1ccc2[nH]c3c(c2c1)CCN[C@H]3C | inactive | 
30 | COc1cc(OC)cc(C2(C#N)CCN(C)CC2)c1 | inactive | 
31 | CCCCOc1ccc(C(=O)N2CC(=O)Nc3ccc(Br)cc3C2c2ccc(F)cc2)cc1 (stereo not drawn) | 23.1 µM (active) | 
32 | COc1cc(C2c3cc4c(cc3C(O)C3COC(=O)C23)OCO4)cc(OC)c1OC (stereo not drawn) | 44.7 nM (active) and 13 nM (active) | 
33 | COC1=C[C@]23CCCN2CCc2cc4c(cc2[C@@H]3[C@@H]1O)OCO4 |  | -3.38% [at 9.04 µM]
34 | CC(C)C(N)C(=O)OCCOCn1cnc2c(=O)[nH]c(N)nc21 (stereo not drawn) | 2.06 µM (active) | 
35 | C/C(=C\C=C/[C@@H](C)C(=O)O)[C@H]1CN[C@H](C(=O)O)[C@@H]1CC(=O)O | inactive | 
36 | CC[N+]1(C)CCCC(OC(=O)C(O)(c2ccccc2)c2ccccc2)C1 (stereo not drawn) | inactive | 
37 | O=c1c2ccccc2nc(-c2ccccc2)n1-c1ccccn1 | inactive | 
38 | CC(Cc1ccccc1)NC=O (stereo not drawn) | inactive | 
39 | CCCCC/C=C\C/C=C\C/C=C\CCCCCCC(=O)NCCO |  | 0.621% [at 4.12 µM]
40 | O=C(c1ccccc1[N+](=O)[O-])N1CCC2(CC1)OCCO2 | inactive | 
41 | COc1ccc(-n2c(-c3ccccc3)nc3ccccc3c2=O)cc1 | 18.4 µM (active) | 
42 | CC(=O)OC1C2(CC3N4C(=O)C5(CO)SSC4(CC31O)C(=O)N5C)OC(C)C(C)(C)C2=O (stereo not drawn) | 0.146 µM (active) | 
43 | CN(C)CCCN=Cc1c(O)n(Cc2ccco2)c(=O)[nH]c1=O | inactive | 
44 | CCC1(CC(C)c2ccccc2)C(=O)NC(=O)NC1=O (stereo not drawn) | inactive | 
45 | O=C(NC(=S)N1C[C@H]2C[C@H](C1)c1cccc(=O)n1C2)c1ccc(F)cc1 | inactive | 
46 | O=C(O)c1cc[c]([Sb](=[O])([OH])[OH])cc1[N+](=O)[O-] | inactive | 
47 | CC[C@]1(O)C(=O)OCc2c1cc1n(c2=O)Cc2cc3ccccc3nc2-1 | 0.0168 µM (active) | 
48 | CC(C)c1c(CN(C)C(C)Cc2ccccc2)n(C)n(-c2ccccc2)c1=O (stereo not drawn) | inactive | 
49 | Cc1ncsc1CCCl | inactive | 
50 | CNC(=O)O/N=C(\N)Cc1csc2ccccc12 | inactive | 

Row | SMILES | Potency | activity change, negative = growth inhibition
51 | CN(C)C1C(=O)C(C(N)=O)=C(O)[C@@]2(O)C(=O)C3=C(O)c4c(O)cccc4[C@@](C)(O)C3C[C@@H]12 (stereo partly drawn) | 21.1 µM (active) | 
52 | COC(=O)C[C@H]1CC[C@H]2NC[C@@H](O)COC[C@@H]2O1 | inactive | 
53 | O=C(O)CCn1cc(C=C2C(=O)NC(=S)NC2=O)c(-c2cccc(Br)c2)n1 | inactive | 
54 | Fc1ccc(N2CCN(Cc3ccc4c(c3)OCO4)CC2)cc1 | inactive | 
55 | CCOC(=O)C1(c2ccccc2)CCN(CC(O)c2ccc(NC(C)=O)cc2)CC1 (stereo not drawn) | inactive | 
56 | CN(C)C(=O)Oc1ccc2c(c1)O/C(=C\c1ccccc1)C2=O | inactive | 
57 | c1ccc2sc(C3CCCNC3)nc2c1 (stereo not drawn) | inactive | 
58 | O=C(Nc1cccc2ccccc12)N1CCC2(CC1)OCCO2 | inactive | 
59 | N#Cc1c(Cl)c(Cl)c(Cl)c(C#N)c1Cl | 178 nM (active) and 651 nM (active) | 
60 | COC(=O)C(O)(c1ccc(NC(=O)c2ccco2)c(OC)c1)C(F)(F)F (stereo not drawn) | inactive | 
61 | COc1cc(-n2c(=S)[nH]c3ccc(C)cc3c2=O)c(Cl)cc1Cl | 8.2 µM (active) | 
62 | ClCCN(CCCl)c1ccc(C=Nc2ccc(/C=C/c3ccnc4ccccc34)cc2)cc1 | 10 µM (active) | 
63 | COC(=O)C1=C(c2ccc(F)cc2OCc2ccccc2)C[C@@H]2CC[C@H]1N2C(=O)NCc1ccc(Cl)cc1 | 20.6 µM (active) | 
64 | O=C(CCCn1c(=O)[nH]c2cc(Cl)ccc2c1=O)N1CCC2(CC1)OCCO2 | inactive | 
65 | CC1(C)C(c2ccccc2)=NC(c2cccnc2)=[N+]1[O-] | inactive | 
66 | CNC(=S)N/N=C1\C2CN3CCN(C2)CC1(c1ccccc1)C3 | inactive | 
67 | Cc1cc(C)c2c(c1)NP(=S)(c1ccccc1)N2 (stereo not drawn) | inactive | 
68 | CCOC(=O)CC1=C(C(=O)OCC)C2(C(=O)N1)C(C(=O)OC)=C(N)Oc1ccccc12 (stereo not drawn) | inactive | 
69 | CN(C)CC1CCCCC1=O (stereo not drawn) | 5.8 µM (active) | 
70 | O=C(COC(=O)c1ccccc1)Nc1ccc(Cl)cc1C(=O)c1ccccc1 | inactive | 
71 | Cc1ccc(NC(=O)CN(C)CC(=O)Nc2cccc(F)c2)cc1[N+](=O)[O-] | 1.84 µM (active) | 
72 | O=c1[nH]c2ccccc2n1C1CCN(C(c2ccnc3ccccc23)c2nnnn2Cc2ccccc2)CC1 (stereo not drawn) | 20.6 µM (active) | 
73 | O=C(CN1CCCC1=O)NCCc1ccccc1 | inactive | 
74 | O=c1[nH]c(=S)[nH]c(O)c1/C=C1\C=Nc2ccccc21 | 7.31 µM (active) | 
75 | c1cc2c(cc1[C@H]1OC[C@H]3[C@@H]1CO[C@@H]3c1ccc3c(c1)OCO3)OCO2 | inactive | 

Row | SMILES | Potency | activity change, negative = growth inhibition
76 | CC(=O)N(C1=NCCCS1)c1ccccc1F | inactive | 
77 | Cc1cccc(NC(=O)OC2CN3CCC2CC3)c1 (stereo not drawn) | inactive | 
78 | CC[C@H]1CN2CCc3cc(OC)c(OC)cc3[C@@H]2C[C@@H]1C[C@H]1NCCc2cc(OC)c(OC)cc21 | 188 nM (active) and 146 nM (active) | 
79 | O=c1[nH]c(=O)n(CCc2ccccc2)c(O)c1/C=N/N1CCOCC1 | inactive | 
80 | COc1ccc(C)cc1N(CC(=O)N1CCC(C)CC1)S(=O)(=O)c1ccc(C)cc1 | 18.4 µM (active) | 
81 | CCCCC(=O)N/N=C/c1c(O)n(-c2ccccc2)c(=O)[nH]c1=O | inactive | 
82 | O=c1oc2ccccc2c(O)c1C(c1ccccc1O)c1c(O)c2ccccc2oc1=O |  | 8.57% [at 9.04 µM]
83 | CSc1nc2ccc(C)cc2c(=O)n1-c1cccnc1 | inactive | 
84 | O=C(N/N=C/c1ccc([N+](=O)[O-])o1)c1cc([N+](=O)[O-])cc([N+](=O)[O-])c1O | inactive | 
85 | CCOc1cccc(=NC2CCCCC2)c2c(C)[nH]c(C)c12 | 5.8 µM (active) | 
86 | O=C1CC(=O)N(Cc2ccccc2)C(=O)N1CCCCCCN1C(=O)CC(=O)N(Cc2ccccc2)C1=O | inactive | 
87 | O=c1[nH]c(=S)n(C2CC2)c(O)c1/C=N/N1CCOCC1 | inactive | 
88 | CC(C)(C)[C@]1(O)C[C@@H]2OC(=O)C[C@@]23C(=O)O[C@@H]2OC(=O)[C@H](O)[C@]213 | inactive | 
89 | Cc1cc2ccccn2c1C(C[N+](=O)[O-])c1c(F)cccc1Cl (stereo not drawn) | 18.4 µM (active) | 
90 | CC(Cc1cccs1)NCc1ccc(Cl)cc1 (stereo not drawn) | inactive | 
91 | CCN(CC)C(=O)c1ccc(NC(=O)c2cc(-n3cnnc3)ccc2Cl)cc1 | inactive | 
92 | CN1CCc2cc3c(cc2[C@H]1[C@@H]1OC(=O)c2c1ccc1c2OCO1)OCO3 | inactive | 
93 | CN(C)c1cccc(C(=O)Nc2nc3ccc(S(=O)(=O)NC(C)(C)C)cc3s2)c1 | 10.3 µM (active) | 
94 | CSc1ccc(C(=O)C2CCCN(Cc3ccn[nH]3)C2)cc1 (stereo not drawn) | inactive | 
95 | CCN(CC)C(=O)Oc1ccc(NC(=O)N2CCOCC2)cc1 | inactive | 
96 | O=C(Cc1ccccc1[N+](=O)[O-])N1CCN(Cc2ccc3c(c2)OCO3)CC1 | inactive | 
97 | CC1CNCCN1c1ccc(Cl)cc1 (stereo not drawn) | inactive | 
98 | COCCCNC(=O)CC1C[C@H](C(=O)N2CCCCC2)[C@@]2(CCc3ccccc3)c3[nH]c4ccccc4c3CCN2C1=O (stereo partly drawn) | 23.1 µM (active) | 
